# PubChem BioAssay
# Activity calls are given as the source filed them. No rule for the calls is given here.
# Target: Pantothenate synthetase (Mycobacterium tuberculosis (strain ATCC 25618 / H37Rv)) (UniProt P9WIL5)
# Assay: Coupled enzyme confirmation of inhibitors against recombinant Mtb PanC (AID 375);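 also: 0% = full reaction with vehicle and 100% = no enzyme background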
# Settings: coupled enzyme assay; at 10 µM, hits give high values
# Sequence of Pantothenate synthetase (Mycobacterium tuberculosis (strain ATCC 25618 / H37Rv)) (P9WIL5 whole entry, looked up): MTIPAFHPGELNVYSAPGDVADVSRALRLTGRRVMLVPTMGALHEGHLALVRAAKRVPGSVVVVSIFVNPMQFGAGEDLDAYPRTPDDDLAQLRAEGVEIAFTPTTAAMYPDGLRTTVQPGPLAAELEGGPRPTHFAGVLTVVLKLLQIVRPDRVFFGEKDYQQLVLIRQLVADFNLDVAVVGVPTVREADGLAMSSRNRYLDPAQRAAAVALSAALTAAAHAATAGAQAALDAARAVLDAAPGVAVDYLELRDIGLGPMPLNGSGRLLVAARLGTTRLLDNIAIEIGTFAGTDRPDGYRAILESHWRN
row,SMILES,inhibition
1,CCOC(=O)c1ccccc1NC(=O)N1CCn2c(C)ccc2C1CC (stereo not given),2% (inactive)
2,c1ccc(Cn2nnnc2CN2CCCC2)cc1,0% (inactive)
3,COc1ccc(OCc2nc(C#N)c(N3CCN(c4ccc(OC)cc4)CC3)o2)cc1,2% (inactive)
4,CN(C)c1ccc(/C=C/C(O)=C2/C(=O)N(C)C3(C)CC2c2ccccc2O3)cc1 (stereo not given),0% (inactive)
5,COC(=O)C(CC(C)C)NC(=O)CSc1nc(-c2ccccc2)c(C#N)c(=O)[nH]1 (stereo not given),0% (inactive)
6,C=CCC(Nc1ccco1)c1ccccc1 (stereo not given),1% (inactive)
7,CCOC(=O)CSc1nnc([C@H](CC(C)C)NC(=O)OC(C)(C)C)o1,2% (inactive)
8,CC1(C)NC(=O)N(CC(O)CN2CCCC2)C1=O (stereo not given),2% (inactive)
9,O=C(NC1CCS(=O)(=O)C1)c1c(NC(=O)C2COc3ccccc3O2)sc2c1CCCC2 (stereo not given),0% (inactive)
10,CC(C)(C)c1ccc(C(=O)Nc2cnccn2)cc1,2% (inactive)
11,Cc1cc(C)c2c(n1)nn1c(N3CCOCC3)cc(C)nc21,0% (inactive)
12,Cc1ccccc1OCCn1c(=O)oc2ccccc21,2% (inactive)
13,CCOC(=O)c1nnn(CC(=O)Nc2cccc(F)c2)c1C(=O)OCC,3% (inactive)
14,CCOC(=O)c1ccccc1NC(=O)c1ccc(NS(C)(=O)=O)cc1,0% (inactive)
15,Cc1cc(C)c2c(=O)n(CC(=O)N3CCC(Cc4ccccc4)CC3)sc2n1,0% (inactive)
16,Cc1nnc(NCc2n[nH]c(=O)c3ccccc23)c2ccccc12,13% (inactive)
17,C=CCOC(=O)CC(NC(=O)c1ccccc1)c1ccccc1 (stereo not given),0% (inactive)
18,COCCCNC(=O)C(Cc1ccccc1)NS(=O)(=O)c1ccc2c(c1)c(=O)n(C)c(=O)n2C (stereo not given),0% (inactive)
19,COc1cccc(C(=O)Nc2ccc(C)cc2)c1,1% (inactive)
20,CCc1nnc(NC(=O)C2Cc3ccccc3CN2S(=O)(=O)c2cccs2)s1 (stereo not given),1% (inactive)

row,SMILES,inhibition
1,COc1ccc(Nc2nc(Nc3ccc(OC)cc3)nc(-n3[nH]c(=O)c(C)c3C)n2)cc1,0% (inactive)
2,CCC(C)C(=O)Nc1nc2c(s1)C(=O)CC(C)(C)C2 (stereo not given),10% (inactive)
3,COc1ccc(-c2noc(COc3ccc4ccccc4c3Br)n2)cc1OC,6% (inactive)
4,COc1cc2c(cc1NC(=O)CN1CCN(S(=O)(=O)c3ccc(F)cc3)CC1)oc1ccccc12,0% (inactive)
5,CCc1ccccc1N1CC23C=CC(O2)C(C(=O)O)C3C1=O (stereo not given),0% (inactive)
6,Cc1ccc2cc3cc(C(=O)NCCN4CCOCC4)oc3nc2c1,4% (inactive)
7,COCCN1CN(S(=O)(=O)c2ccccc2)c2nc3ccccc3nc21,0% (inactive)
8,O=C(Nc1nnc(C2CCCC2)s1)C1CCN(S(=O)(=O)c2ccc(Cl)cc2)CC1,0% (inactive)
9,CCCc1nn(CCc2ccccn2)c(N)c1CC,6% (inactive)
10,CCOC(=O)N1CCN(C(=O)CN(Cc2ccccc2)S(=O)(=O)c2ccc(OC)c(C)c2)CC1,5% (inactive)
11,Cc1nc2c3cnn(-c4ccccc4)c3ncn2n1,7% (inactive)
12,CC(C(=O)N1CC2(C)CC1CC(C)(C)C2)N1C(=O)c2ccccc2C1=O (stereo not given),8% (inactive)
13,CCC(c1nnnn1Cc1ccco1)N(CCc1ccccc1)Cc1cc2cccc(C)c2[nH]c1=O (stereo not given),1% (inactive)
14,Cc1ccccc1C(OCCN(C)C)c1ccccc1 (stereo not given),0% (inactive)
15,CC1(C2(O)CC(c3ccccc3)ON2)CCCCC1 (stereo not given),2% (inactive)
16,Cc1nnc(SCC(=O)Nc2sc3c(c2C#N)CCCC3)[nH]c1=O,0% (inactive)
17,COc1ccc(S(=O)(=O)n2ccnc2)c2cccnc12,4% (inactive)
18,CC(C)C(=O)N1CCN(c2nc(-c3ccccc3)c3c(c2C#N)CCCC3)CC1,0% (inactive)
19,CC(C)=CC(=O)OCC(=O)NC(=O)NC(C)(C)C,0% (inactive)
20,Cc1c[nH]c2cccc(OCC(O)CNC(C)(C)C)c12 (stereo not given),0% (inactive)
